The full ranking holds about 33,000 sequences; the median of “E-score (-0.5 to 0.5)” is about -0.043, and the highest 2% start at about 0.37. The sample holds the highest values, similar sequences and a random draw of the others, so the mix is not that of the screen.

The target in the assay is T1, Upc2 (UniProt Q12151).
T1 sequence: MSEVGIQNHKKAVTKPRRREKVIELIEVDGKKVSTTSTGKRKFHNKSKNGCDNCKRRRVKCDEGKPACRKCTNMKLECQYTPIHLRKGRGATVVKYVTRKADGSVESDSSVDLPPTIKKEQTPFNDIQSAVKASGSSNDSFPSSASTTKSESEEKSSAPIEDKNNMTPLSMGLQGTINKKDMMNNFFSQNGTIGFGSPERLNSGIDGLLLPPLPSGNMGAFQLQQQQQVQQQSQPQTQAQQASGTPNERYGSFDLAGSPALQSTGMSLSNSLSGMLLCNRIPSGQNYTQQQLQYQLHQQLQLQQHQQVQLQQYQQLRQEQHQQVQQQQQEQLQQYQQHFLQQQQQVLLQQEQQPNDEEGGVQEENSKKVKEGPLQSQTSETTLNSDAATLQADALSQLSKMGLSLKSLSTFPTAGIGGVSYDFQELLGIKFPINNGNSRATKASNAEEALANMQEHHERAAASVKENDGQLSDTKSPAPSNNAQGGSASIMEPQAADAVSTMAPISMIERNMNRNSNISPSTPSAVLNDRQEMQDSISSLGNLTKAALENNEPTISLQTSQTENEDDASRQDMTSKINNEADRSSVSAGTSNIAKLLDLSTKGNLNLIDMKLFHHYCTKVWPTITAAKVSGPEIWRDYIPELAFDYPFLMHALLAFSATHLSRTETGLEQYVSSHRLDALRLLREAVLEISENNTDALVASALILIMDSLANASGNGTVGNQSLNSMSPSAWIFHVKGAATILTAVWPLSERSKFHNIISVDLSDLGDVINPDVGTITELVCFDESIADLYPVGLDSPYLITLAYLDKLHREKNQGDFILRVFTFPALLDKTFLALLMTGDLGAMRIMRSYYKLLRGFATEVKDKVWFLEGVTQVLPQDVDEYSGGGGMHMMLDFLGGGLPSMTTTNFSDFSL
Description: PBM E-score (8-mer binding enrichment) (E-score (-0.5 to 0.5)); higher = stronger / more preferred TF binding. The following applies: protein concentration: 200 nM; construct: GST-full length. As for the experimental part: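 Universal 'all 10-mer' protein binding microarrays (Agilent AMADID 015681) probed with GST-tagged S. cerevisiae TFs (full-length or DBD) made by in vitro transcription/translation (PURExpress), about 100-200 nM. Bound TF was detected with fluorescent anti-GST. Each ungapped 8-mer (which stands for itself and its reverse complement) is scored by the PBM enrichment score (E-score), a modified Wilcoxon-Mann-Whitney statistic from -0.5 to +0.5, computed with the Universal PBM Analysis Suite. Scale: above 0.35 generally sequence-specific binding.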
Consider AGCCGTAG, for which the “PBM E-score” value amounted to -0.0316.

For CATCGTAC, the “PBM E-score” value was found to be 0.454.

Turning to CATACAAG, the “PBM E-score” value came out at -0.192.

Turning to GGCTATAC, the “PBM E-score” value turned out to be 0.299.

With GGTTCCCA, the “PBM E-score” value was -0.0861.

On to AGTTAAAG, for which the “PBM E-score” value was 0.0271.

Consider CGCTATTC, for which the “PBM E-score” value stood at 0.102.

For GTCGTACA, the “PBM E-score” value amounted to 0.483.

For the sequence ATTGGACA, the “PBM E-score” value came out at -0.0219.

With AGCCACAC, the “PBM E-score” value was -0.00233.

Regarding AGCGTTTA, the “PBM E-score” value is 0.363.

Consider GCGGTACA, for which the “PBM E-score” value was -0.0545.

Turning to GGTTCGGA, the “PBM E-score” value was -0.168.

With GAACTGCA, the “PBM E-score” value was determined as -0.0845.

In the case of CAAACGAC, the “PBM E-score” value came to 0.464.

As to ATACGGTA, the “PBM E-score” value was 0.406.

As for CCCTCGGA, the “PBM E-score” value is 0.195.

Turning to AACGAAAG, the “PBM E-score” value amounted to 0.383.

As to ATACGAAG, the “PBM E-score” value was found to be 0.476.

Take TTATACAA: the “PBM E-score” value is 0.0521.

Turning to GGTATGCA, the “PBM E-score” value came to -0.00862.

As to GACGCCAA, the “PBM E-score” value is -0.0565.

Regarding AGTGCTAT, the “PBM E-score” value is -0.0648.

As for ATGGCTCA, the “PBM E-score” value stood at -0.1.

Turning to TCGTAAAA, the “PBM E-score” value stood at 0.481.

On to GTACTCTA, for which the “PBM E-score” value is -0.0205.

With CGTAAAAG, the “PBM E-score” value was determined as 0.405.

For GCTTCGTA, the “PBM E-score” value turned out to be 0.449.

For the sequence ATGGTGGG, the “PBM E-score” value was -0.278.

Turning to GAAAACGA, the “PBM E-score” value is 0.263.

For CGTTTATC, the “PBM E-score” value worked out at 0.425.

With AGCGAACA, the “PBM E-score” value was 0.19.

CGCGTACG: the “PBM E-score” value turned out to be 0.4.

Regarding AAAGCGAG, the “PBM E-score” value is 0.217.

In the case of GTGACCAC, the “PBM E-score” value is -0.283.

Consider CTACGGCC, for which the “PBM E-score” value was -0.0664.

Consider GAAAAACC, for which the “PBM E-score” value is -0.037.

As to GCGAATTA, the “PBM E-score” value is 0.179.

On to CGTATGTA, for which the “PBM E-score” value turned out to be 0.387.

Consider CCGGGCAC, for which the “PBM E-score” value is -0.214.

Turning to CAACGGCA, the “PBM E-score” value is -0.0468.

Take TACCTGCA: the “PBM E-score” value is -0.0203.

In the case of CGCAAGCG, the “PBM E-score” value is 0.115.

Take CCCGTAGA: the “PBM E-score” value was -0.00639.

On to CATTTTTC, for which the “PBM E-score” value came out at 0.0327.

Turning to CATTCACA, the “PBM E-score” value was -0.114.

Consider ACTACCAG, for which the “PBM E-score” value is -0.0238.

With ACTGTCCA, the “PBM E-score” value is -0.0712.

On to ATCGATTG, for which the “PBM E-score” value is 0.0896.

As for AACCGAAT, the “PBM E-score” value was found to be 0.277.

In the case of AGCGAGCG, the “PBM E-score” value was 0.281.

Take ATAAGATA: the “PBM E-score” value was 0.146.

Take AAACGGGT: the “PBM E-score” value is 0.344.

Regarding AAGCGATA, the “PBM E-score” value is 0.205.

Turning to CCAGTTAC, the “PBM E-score” value is -0.21.

For ACCAGAAC, the “PBM E-score” value was found to be 0.0633.

For the sequence CGGAAGCC, the “PBM E-score” value is -0.0575.

On to GACGAGGC, for which the “PBM E-score” value was found to be 0.0687.

For the sequence AGATACGC, the “PBM E-score” value is 0.201.

As for ATTATACC, the “PBM E-score” value was 0.144.

As to AAGATTGT, the “PBM E-score” value came out at 0.00873.

Take CAACGATG: the “PBM E-score” value was found to be 0.0412.

With ACGTAAAG, the “PBM E-score” value is 0.308.

Consider CTAAGCTA, for which the “PBM E-score” value stood at 0.015.

Turning to CTACCATC, the “PBM E-score” value is 0.00378.

For GGGGGCGA, the “PBM E-score” value is -0.119.

Turning to AACCCTCT, the “PBM E-score” value was -0.202.

For the sequence ACGACGCG, the “PBM E-score” value is 0.389.

Turning to ATCTATAC, the “PBM E-score” value turned out to be 0.287.

With AACGAACC, the “PBM E-score” value came to 0.427.

Take ATAGTTTC: the “PBM E-score” value was -0.0466.

Regarding AACGACAA, the “PBM E-score” value came to 0.402.

For AACAGTTA, the “PBM E-score” value was -0.135.

For ATATATCC, the “PBM E-score” value turned out to be 0.0459.

As to AACGAGTC, the “PBM E-score” value is 0.414.

CCGTCGTC: the “PBM E-score” value was determined as 0.0861.

With CATCGTCC, the “PBM E-score” value is -0.0591.

Consider GCCTCGAA, for which the “PBM E-score” value is 0.00343.

As for GGGTATAA, the “PBM E-score” value is -0.0582.

GCACGAAA: the “PBM E-score” value is 0.127.

Take CAGAATTC: the “PBM E-score” value was determined as -0.03.

For ATACGGGG, the “PBM E-score” value was determined as 0.411.

Consider AGAGTGCC, for which the “PBM E-score” value came out at -0.209.

Take GCTTACGA: the “PBM E-score” value amounted to 0.421.

With GACGAAGC, the “PBM E-score” value is 0.00181.

As for CGGGACCC, the “PBM E-score” value came to -0.177.

In the case of GCGAGCGA, the “PBM E-score” value came out at 0.226.

Values taken from the supplement of paper PMC3334620.
